Data on eight molecules can be found in PubChem BioAssay (EPA / NIEHS).

Calls of active or inactive are those of the source. Rule for the calls: active = hit-call score of the fitted dose curve at least 0.9, where 1 is the maximum; inactive = score below 0.9.

Read-out in assay [1]: TIMP metallopeptidase inhibitor 1 (TIMP1), TIMP1 (gene 7076)
Nature of the assay: BSK_hDFCGF_TIMP1: BioMAP Diversity Plus: hDFCGF Assay for TIMP metallopeptidase inhibitor 1 (TIMP1) Biomarker Activity (AID 2283062). To be noted: primary human foreskin fibroblasts; actives raise or lower the signal. In outline: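 Fibroblasts from human foreskin are treated with test chemical and harvested at 24 h. TIMP-1 is quantified by ELISA, and gain or loss of signal is scored against DMSO.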

Read-out in assay [2]: Monokine induced gamma interferon (MIG), CXCL9 (gene 4283)
The assay can be described thus: BSK_hDFCGF_MIG: BioMAP Diversity Plus: hDFCGF Assay for Monokine induced gamma interferon (MIG) Biomarker Activity (AID 2283063). To be noted: primary human foreskin fibroblasts; actives raise or lower the signal. Summed up:
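MIG signal, determined by ELISA, reflects 24 h chemical exposure of human skin primary fibroblasts. DMSO serves as negative control and baseline.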

Read-out in assay [3]: Vascular cell adhesion molecule 1 (VCAM1), VCAM1 (gene 7412)
Nature of the assay: BSK_hDFCGF_VCAM1: BioMAP Diversity Plus: hDFCGF Assay for Vascular cell adhesion molecule 1 (VCAM1) Biomarker Activity (AID 2283065). To be noted: primary human foreskin fibroblasts; actives raise or lower the signal. Summed up: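 Cells are dosed, cultured for 24 h, then VCAM-1 is quantified by ELISA; signal increases and decreases are both fitted relative to DMSO.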

Read-out in assay [4]: Plasminogen activator inhibitor-1 (PAI1), SERPINE1 (gene 5054)
The assay can be described thus: BSK_hDFCGF_PAI1: BioMAP Diversity Plus: hDFCGF Assay for Plasminogen activator inhibitor-1 (PAI1) Biomarker Activity (AID 2283066). To be noted: primary human foreskin fibroblasts; actives raise or lower the signal. In outline: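 PAI-1 levels in human dermal foreskin fibroblasts were quantified by ELISA 24 h after dosing, with gain or loss analysed against DMSO. Overt cytotoxicity was checked by sulforhodamine B total-protein staining in parallel cultures.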

Read-out in assay [5]: Intercellular Adhesion Molecule 1 (ICAM1), ICAM1 (gene 3383)
The assay can be described thus: BSK_KF3CT_ICAM1: BioMAP Diversity Plus: KF3CT Assay for Intercellular Adhesion Molecule 1 (ICAM1) Biomarker Activity (AID 2283067). To be noted: primary human keratinocytes with fibroblasts; actives raise or lower the signal. In outline: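 Dose the keratinocyte/fibroblast co-culture, wait 24 h, measure ICAM-1 by ELISA, then fit increases or decreases against DMSO. Cytotoxicity is checked in parallel cultures by SRB total-protein staining.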

Read-out in assay [6]: Interferon-gamma inducible Protein 10 (IP10), CXCL10 (gene 3627)
The assay can be described thus: BSK_KF3CT_IP10: BioMAP Diversity Plus: KF3CT Assay for Interferon-gamma inducible Protein 10 (IP10) Biomarker Activity (AID 2283068). To be noted: primary human keratinocytes with fibroblasts; actives raise or lower the signal. Summed up:
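Human keratinocyte plus foreskin fibroblast primary co-culture exposed to test chemical for 24 h; IP-10 measured by ELISA. Concentration-response fitted bidirectionally against DMSO control as baseline.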

The nature of assay [7]: BSK_KF3CT_SRB: Viability Assessment in the BioMAP Diversity Plus: KF3CT Assay (AID 2283069). To be noted: primary human keratinocytes with fibroblasts. In outline:
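Cytotoxicity was gauged by SRB staining (0.1% SRB, 10% TCA fixation, 560 nm) of parallel cultures at 24 h. The cells were primary human skin keratinocytes co-cultured with fibroblasts, and activity was fitted in both directions against DMSO.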

Read-out in assay [8]: Interleukin-1 alpha (IL1a), IL1A (gene 3552)
The assay can be described thus: BSK_KF3CT_IL1a: BioMAP Diversity Plus: KF3CT Assay for Interleukin-1 alpha (IL1a) Biomarker Activity (AID 2283070). To be noted: primary human keratinocytes with fibroblasts; actives raise or lower the signal. In outline: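 IL-1a was detected by ELISA 24 h after chemical treatment of a co-culture of human skin keratinocytes and foreskin fibroblasts. Gain or loss of signal was fitted against the DMSO baseline.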

Read-out in assay [9]: Transforming growth factor beta 1 (TGFb1), TGFB1 (gene 7040)
Nature of the assay: BSK_KF3CT_TGFb1: BioMAP Diversity Plus: KF3CT Assay for Transforming growth factor beta 1 (TGFb1) Biomarker Activity (AID 2283072). To be noted: primary human keratinocytes with fibroblasts; actives raise or lower the signal. In outline: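 ELISA quantifies TGF-b1 at 24 h post-dose in a primary human skin co-culture of keratinocytes and fibroblasts, with gain or loss judged against DMSO. Parallel SRB total-protein staining flags overt cytotoxicity.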

Read-out in assay [10]: C-C motif chemokine 2 (Homo sapiens) (UniProt P13500)
The assay can be described thus: BSK_KF3CT_MCP1: BioMAP Diversity Plus: KF3CT Assay for Monocyte Chemoattractant Protein 1 (MCP1/CCL2) Biomarker Activity (AID 2283073). To be noted: primary human keratinocytes with fibroblasts; actives raise or lower the signal. In outline: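 Keratinocytes and foreskin fibroblasts were co-cultured, dosed with chemical, and sampled 24 h later. MCP-1 was quantified by ELISA, and the endpoint was analyzed with bidirectional fitting using DMSO as negative control.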

Read-out in assay [11]: urokinase plasminogen activator (uPA), PLAU (gene 5328)
Nature of the assay: BSK_KF3CT_uPA: BioMAP Diversity Plus: KF3CT Assay for urokinase plasminogen activator (uPA) Biomarker Activity (AID 2283075). To be noted: primary human keratinocytes with fibroblasts; actives raise or lower the signal. Summed up: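 ELISA read-out of uPA 24 h after dosing human skin keratinocytes co-cultured with foreskin fibroblasts. Signal change fitted both ways relative to DMSO; sulforhodamine B on parallel cultures marks overt cytotoxicity.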

Read-out in assay [12]: CD40, CD40 (gene 958)
Nature of the assay: BSK_LPS_CD40: BioMAP Diversity Plus: LPS Assay for CD40 Biomarker Activity (AID 2283076). To be noted: primary human HUVEC with PBMC; actives raise or lower the signal. In outline: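 CD40 signal, measured by ELISA, is fitted in both directions relative to DMSO vehicle. The system is an LPS-driven human vascular primary co-culture of endothelial cells and PBMC, sampled 24 h after compound addition.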

Read-out in assay [13]: E-selectin (Homo sapiens) (UniProt P16581)
Nature of the assay: BSK_LPS_Eselectin: BioMAP Diversity Plus: LPS Assay for Eselectin Biomarker Activity (AID 2283077). To be noted: primary human HUVEC with PBMC; actives raise or lower the signal. In outline:
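Signal of E-selectin, detected by ELISA, served as the endpoint; cells were umbilical vein endothelium with PBMC, read 24 h after treatment. DMSO defined baseline, and both increases and decreases were fitted.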

Read-out in assay [14]: Interleukin-8 (IL8), CXCL8 (gene 3576)
The assay can be described thus: BSK_LPS_IL8: BioMAP Diversity Plus: LPS Assay for Interleukin-8 (IL8) Biomarker Activity (AID 2283078). To be noted: primary human HUVEC with PBMC; actives raise or lower the signal. In outline: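 Endothelial cells and PBMC from human donors are co-cultured, treated with chemicals and LPS, then assayed for IL-8 by ELISA after 24 h. Parallel SRB staining (0.1% SRB after 10% TCA fixation, 560 nm) flags cytotoxicity.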

The nature of assay [15]: BSK_LPS_SRB: Viability Assessment in the BioMAP Diversity Plus: LPS Assay (AID 2283079).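 Note: total protein by sulforhodamine B absorbance as a cytotoxicity measure; measured one day after compound addition; fitted in both directions against DMSO so loss or gain of signal counts.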 To be noted: primary human HUVEC with PBMC. In outline: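 Overt cytotoxicity was gauged by sulforhodamine B total-protein staining in a primary human vascular endothelial and mononuclear cell co-culture 24 h post-dosing. Activity was fitted in both directions relative to DMSO.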
Read-out in assay [16]: Interleukin-1 alpha (IL1a), IL1A (gene 3552)
The assay can be described thus: BSK_LPS_IL1a: BioMAP Diversity Plus: LPS Assay for Interleukin-1 alpha (IL1a) Biomarker Activity (AID 2283080). To be noted: primary human HUVEC with PBMC; actives raise or lower the signal. Summed up: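 Measured: IL-1 alpha via ELISA at 24 h in LPS-activated human umbilical vein endothelium–PBMC co-culture. Baseline: DMSO, bidirectional fitting.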

Read-out in assay [17]: Monocyte Chemoattractant Protein-1 (MCP1), CCL2 (gene 6347)
Nature of the assay: BSK_LPS_MCP1: BioMAP Diversity Plus: LPS Assay for Monocyte Chemoattractant Protein-1 (MCP1) Biomarker Activity (AID 2283081).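 For AC50: secreted MCP-1 protein quantified by ELISA in culture supernatant.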 To be noted: primary human HUVEC with PBMC; actives raise or lower the signal. Summed up:
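LPS-stimulated HUVEC/PBMC co-culture; chemical, 24 h; MCP-1 by ELISA; bidirectional fit vs DMSO; cytotoxicity via SRB (0.1% stain, 10% TCA fix, 560 nm) in parallel wells.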

Read-out in assay [18]: Matrix Metallopeptidase 1 (MMP1), MMP1 (gene 4312)
Nature of the assay: BSK_hDFCGF_MMP1: BioMAP Diversity Plus: hDFCGF Assay for Matrix Metallopeptidase 1 (MMP1) Biomarker Activity (AID 2283064). To be noted: primary human foreskin fibroblasts; actives raise or lower the signal. In outline: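 MMP1 levels quantified by ELISA 24 h after dosing human dermal fibroblast cultures, with parallel SRB total-protein staining for overt cytotoxicity. Data fitted in both directions against DMSO baseline.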

Read-out in assay [19]: TIMP metallopeptidase inhibitor 2 (TIMP2), TIMP2 (gene 7077)
Nature of the assay: BSK_KF3CT_TIMP2: BioMAP Diversity Plus: KF3CT Assay for TIMP metallopeptidase inhibitor 2 (TIMP2) Biomarker Activity (AID 2283071). To be noted: primary human keratinocytes with fibroblasts; actives raise or lower the signal. Summed up:
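TIMP-2 measured by ELISA at 24 h in human keratinocyte/fibroblast primary co-cultures exposed to chemicals. Both increases and decreases were fitted against DMSO. Parallel cultures were stained with SRB for total protein as an overt-cytotoxicity check.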

Read-out in assay [20]: Matrix Metallopeptidase 9 (MMP9), MMP9 (gene 4318)
The assay can be described thus: BSK_KF3CT_MMP9: BioMAP Diversity Plus: KF3CT Assay for Matrix Metallopeptidase 9 (MMP9) Biomarker Activity (AID 2283074). To be noted: primary human keratinocytes with fibroblasts; actives raise or lower the signal. In outline: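 MMP-9 quantified by ELISA after 24 h chemical treatment of primary human skin keratinocyte/fibroblast co-cultures; gain or loss fitted against DMSO, with parallel SRB staining (0.1% SRB, 560 nm) for overt cytotoxicity.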

For orientation: AC50 means the concentration giving half of the maximal activity seen.

Sequence of E-selectin (Homo sapiens) (P16581 whole entry, looked up): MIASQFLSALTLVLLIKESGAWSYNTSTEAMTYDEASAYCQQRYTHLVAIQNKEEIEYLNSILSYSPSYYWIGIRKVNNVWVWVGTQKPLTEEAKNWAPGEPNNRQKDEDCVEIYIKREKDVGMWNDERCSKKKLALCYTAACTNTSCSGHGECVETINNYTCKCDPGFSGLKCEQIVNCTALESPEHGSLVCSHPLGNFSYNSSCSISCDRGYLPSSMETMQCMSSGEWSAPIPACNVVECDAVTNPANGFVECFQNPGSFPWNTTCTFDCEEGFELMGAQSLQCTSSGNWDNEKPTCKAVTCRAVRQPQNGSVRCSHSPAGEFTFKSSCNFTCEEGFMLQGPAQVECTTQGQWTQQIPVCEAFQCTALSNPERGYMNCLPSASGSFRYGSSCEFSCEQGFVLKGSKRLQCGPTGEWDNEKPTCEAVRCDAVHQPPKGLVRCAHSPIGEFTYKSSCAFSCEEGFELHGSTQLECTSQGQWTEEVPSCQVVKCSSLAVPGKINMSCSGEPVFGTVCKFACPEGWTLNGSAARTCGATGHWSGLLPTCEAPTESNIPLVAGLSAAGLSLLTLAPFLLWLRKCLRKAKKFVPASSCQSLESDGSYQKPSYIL

In the case of `O=C(O)c1cc(N=Nc2ccc(S(=O)(=O)Nc3ccccn3)cc2)ccc1O`, the outcome in assay [1], in assay [2], in [3], in assay [4], in assay [5] and in assay [6] was inactive. The outcome in assay [7], in [8], in assay [9], in assay [10], in assay [11] and in [12] was inactive. Besides, the outcome in [13], in assay [14], in assay [15], in assay [16] and in assay [17] was inactive.
With `CCCCCCCCO`, the outcome in assay [1], in assay [2], in [3], in assay [4], in [5] and in assay [6] was inactive. The result in assay [7], in assay [8], in [9], in [10], in assay [11] and in assay [12] was inactive. For the same molecule, the result in [13], in [14], in assay [15], in assay [16] and in assay [17] was inactive.
On to `O=C(O)c1cccc(Oc2ccccc2)c1`, for which the outcome in [1], in assay [2], in assay [18], in [4], in assay [5] and in assay [7] was inactive. Moreover, the result in assay [8], in assay [19], in [9], in assay [10], in assay [20] and in [11] was inactive. Besides, the outcome in assay [12], in assay [13], in assay [14], in assay [15], in assay [16] and in [17] was inactive.
For `Fc1ccccc1[C@@H](F)COC1CCC(Nc2ncnc3[nH]ncc23)CC1` (stereo partly drawn), the outcome in assay [1], in assay [2], in [3], in assay [4], in [5] and in [6] was inactive. For the same molecule, the result in assay [8], in assay [9], in assay [10], in [20], in [11] and in assay [16] was inactive. Besides, the AC50 is 15.4 µM (active) in [12], 28.9 µM (active) in [14], 29.2 µM (active) in assay [15] and 30.3 µM (active) in [17].
Turning to `CCOC(=O)CC(CC(=O)OCC)(OC(C)=O)C(=O)OCC`, the result in assay [1], in [2], in assay [3], in assay [4], in [5] and in assay [8] was inactive. Also, the outcome in assay [19], in assay [9], in assay [10], in assay [11], in assay [12] and in [13] was inactive. In addition, the outcome in [14], in assay [15], in [16] and in [17] was inactive.
Turning to `CC(=O)OCCC(C)C`, the result in [1], in assay [2], in [3], in assay [4], in [5] and in [7] was inactive. Moreover, the result in [8], in assay [19], in assay [9], in [10], in [11] and in assay [12] was inactive. Also, the result in [14], in assay [15], in assay [16] and in assay [17] was inactive.
`CC(C)CCCCCCCOC(=O)CCCCC(=O)OCCCCCCCC(C)C`: the outcome in [1], in assay [2], in assay [4], in [5], in [6] and in [7] was inactive. The result in assay [8], in [19], in assay [9], in assay [10], in assay [20] and in [11] was inactive. For the same molecule, the result in assay [12], in assay [14], in assay [15], in [16] and in assay [17] was inactive.
Consider `CC(=O)OC[C@H]1O[C@@](COC(C)=O)(O[C@H]2O[C@H](COC(C)=O)[C@@H](OC(C)=O)[C@H](OC(C)=O)[C@H]2OC(C)=O)[C@@H](OC(C)=O)[C@@H]1OC(C)=O`, for which the outcome in assay [1], in [2], in assay [3], in assay [4], in assay [5] and in assay [8] was inactive. Also, the outcome in [19], in assay [9], in [10], in [20], in assay [11] and in assay [12] was inactive. The result in [14], in assay [15], in assay [16] and in [17] was inactive.
